Measurements published in ChEMBL document CHEMBL1157539, “Thousands of chemical starting points for antimalarial lead identification” (Nature, 2010).

Tested on: Plasmodium falciparum
Assay: GSK_TCMDC: Inhibition of Plasmodium falciparum 3D7 in whole red blood cells, using parasite LDH activity as an index of growth. Test compounds present at 2uM
Type: functional

SMILES	Inhibition [%]
CC(C)NCc1ccc(-c2cccc(-c3nc4cc(F)ccc4[nH]3)c2)cc1.O=C(O)C(F)(F)F	100
Cn1cnc2nc(NCCc3ccccc3)nc(NCc3cccc4ccccc34)c21	95
Fc1ccc2[nH]c(-c3ccc(-c4ccc(CNCCc5ccncc5)cc4)s3)nc2c1.O=C(O)C(F)(F)F	99
Cc1ccc(S(C)(=O)=O)cc1/C=C/C(=O)O	96
Oc1cccc(/C=N/Nc2ccnc3cc(Cl)ccc23)c1	100
COc1ccc(C2C(C(=O)Nc3ccc4c(c3)OCO4)c3cc(OC)c(OC)cc3C(=O)N2C)cc1 (centres undefined)	89
CCCC(C)NC[C@@H](O)[C@H](Cc1ccccc1)NC(=O)c1cc(C2CCCC2)cc(N2CCCCS2(=O)=O)c1.Cl (some centres undefined)	98
CCN(CC)CCNc1ccnc2c3ccccc3n(C)c12	100
Cc1ccc(/C=C2/SC(=Nc3ccccc3)NC2=O)c(C)c1	93
CCOc1cc(C(=O)N[C@@H](Cc2ccccc2)[C@H](O)CNCc2cc(OC)cc(OC)c2)cc(N2CCCCS2(=O)=O)c1.Cl	100
CN1CCC(N(C)C(=O)C=Cc2cn(-c3ccccc3)nc2-c2cc3ccccc3o2)CC1.Cl	92
O=C(O)C(F)(F)F.c1cc(CN2CCN(c3ccncc3)CC2)cc(-c2cccc(-c3nc4ccccc4[nH]3)c2)c1	100
CCOc1cc(C)ccc1C1CCN(CCCCNC(=O)c2cccc(-c3ccc(C(F)(F)F)cc3)c2)CC1	99
O=C(c1cccs1)N1N=C(c2cccs2)CC1c1cccc([N+](=O)[O-])c1 (centres undefined)	95
COC(=O)c1sc(-c2ccc(Cl)cc2)cc1N(CCCN1CCC(N2CCCCC2)CC1)S(=O)(=O)c1ccc(C)cc1	100
Cc1cc(N/N=C/c2ccccc2[N+](=O)[O-])c2ccc(F)cc2n1	100
Cc1cc(NC(=O)Nc2ccc3sccc3c2)c2ccccc2n1	99
Nc1ncc(-c2ccc3nccc(-c4ccncc4)c3c2)cc1S(=O)(=O)N1CCCCC1	100
Cc1cc2ccccc2n1CC(=O)N1CC(C(=O)N2CCCCC2)Oc2ccccc21 (centres undefined)	99
Cc1cc(N[C@@H](Cc2ccccc2)C(=O)NC2CCCC2)nc(Nc2ccccc2)n1.O=C(O)C(F)(F)F	100

SMILES	Inhibition [%]
CC(C)(C)c1ccccc1OC(=O)c1ccccc1	95
C[C@@H](CNc1ccnc(Nc2ccc3[nH]c(=O)[nH]c3c2)n1)c1ccccc1	100
Cc1ccc(CN2CCCN(Cc3cccc(NC(=O)c4cc5ccccc5s4)c3)CC2)cc1C.O=C(O)C(F)(F)F	92
COc1ccc2nccc([C@@H](O)CN3CCC(NCc4cc5ccccc5nn4)CC3)c2c1.O=C(O)C(=O)O	94
Cc1ccc(Nc2nc(C)cc(NC3CCCC3)n2)cc1	100
COc1ccc2nccc([C@@H](O)CN3CCC(NC(=O)c4ccc(-c5ccc(C#N)cc5)cc4)CC3)c2c1	100
Oc1c(C=Nn2cnnc2)sc2ccccc12	93
O=C(O)C(F)(F)F.O=S(=O)(NCCN1CCCC1)c1ccc(-c2ccc(CNC3Cc4ccccc4C3)cc2)s1	100
COc1cc2c(=O)c(Cc3ccc(Cl)cc3)c(C)[nH]c2cc1F	85
CCOCc1cnc(C)nc1NCC(=O)c1c(C)[nH]c2cc(C)ccc12.I	89
O=C(Cc1n[nH]c(=O)c2ccccc12)Nc1cccc(C(=O)Nc2cccc(C(F)(F)F)c2)c1	97
O=C(O)C(F)(F)F.O=[N+]([O-])c1cccc(CNCC2CCC(CNCc3cccc([N+](=O)[O-])c3)CC2)c1 (centres undefined)	100
O=C(/C=C/c1ccc(Cl)c(Cl)c1)NCCCCCN1CCC(c2cn[nH]c2-c2ccccc2)CC1	85
Nc1ncc(-c2cn[nH]c2)cc1-c1nc2cc(Cl)cnc2[nH]1	100
CC(=O)N1N=C(c2ccc(F)cc2)Sc2c1nc(C1CCCCC1)n2C(C)=O	92
COc1ccc2ncc(Cl)c(CCN3C[C@H](CNCc4ccc5c(n4)NC(=O)CS5)[C@H](O)C3)c2n1.Cl	94
Cc1cc(N[C@@H](Cc2ccccc2)C(=O)NC2CCCC2)nc(NCCCOC(C)C)n1.O=C(O)C(F)(F)F	92
N#CN1CC[C@@H](NS(=O)(=O)Cc2ccc(Cl)c(Cl)c2)C1	94
CC1CCc2sc(-c3nnc(SC(C)C(=O)N4CCCC4)o3)cc2C1 (centres undefined)	93
